Measurements as given in the supplement of paper PMC11732987, “Enantioselective OTUD7B fragment discovery through chemoproteomics screening and high-throughput optimisation” (Communications Chemistry, 2025).

Assays:
Test in all cases: log2 ratio of Biotin-Ahx-Ub-VS probe labelling (fragment/DMSO); higher = less target engagement (more negative = stronger competition), active = hit call of the paper (q ≤ 0.05, log2 ratio ≤ -1)
Details in all cases: compound concentration: 200 uM; treatment time: 3 h
[1] = target: T1, OTUD6B (UniProt Q8N6M0)
T1 sequence (whole entry): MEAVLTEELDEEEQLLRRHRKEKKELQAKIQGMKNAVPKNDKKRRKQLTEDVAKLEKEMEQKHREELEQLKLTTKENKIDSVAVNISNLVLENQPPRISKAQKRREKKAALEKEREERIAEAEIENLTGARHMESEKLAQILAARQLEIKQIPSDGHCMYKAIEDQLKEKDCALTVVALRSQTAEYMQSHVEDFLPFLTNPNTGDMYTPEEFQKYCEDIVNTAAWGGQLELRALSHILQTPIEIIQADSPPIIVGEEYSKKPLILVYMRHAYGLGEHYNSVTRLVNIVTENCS
Method in brief: (§1)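 Global-median-normalised Spectronaut label-free quantities were compared by unpaired t-test, and values are average log2 ratios of fragment over vehicle. Only proteins with ≥2 unique peptides were used. HEK293T lysate (495 µg per sample) was treated in triplicate with fragment at 200 µM or vehicle for 3 h and then with Biotin-Ahx-Ub-VS at 0.5 µM final for 1 h. Labelled DUBs were then NeutrAvidin-enriched, digested with LysC and trypsin, and run by diaPASEF LC-MS/MS.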

[2] = target: T2, OTUD7B (UniProt Q6GQQ9)
T2 sequence (whole entry): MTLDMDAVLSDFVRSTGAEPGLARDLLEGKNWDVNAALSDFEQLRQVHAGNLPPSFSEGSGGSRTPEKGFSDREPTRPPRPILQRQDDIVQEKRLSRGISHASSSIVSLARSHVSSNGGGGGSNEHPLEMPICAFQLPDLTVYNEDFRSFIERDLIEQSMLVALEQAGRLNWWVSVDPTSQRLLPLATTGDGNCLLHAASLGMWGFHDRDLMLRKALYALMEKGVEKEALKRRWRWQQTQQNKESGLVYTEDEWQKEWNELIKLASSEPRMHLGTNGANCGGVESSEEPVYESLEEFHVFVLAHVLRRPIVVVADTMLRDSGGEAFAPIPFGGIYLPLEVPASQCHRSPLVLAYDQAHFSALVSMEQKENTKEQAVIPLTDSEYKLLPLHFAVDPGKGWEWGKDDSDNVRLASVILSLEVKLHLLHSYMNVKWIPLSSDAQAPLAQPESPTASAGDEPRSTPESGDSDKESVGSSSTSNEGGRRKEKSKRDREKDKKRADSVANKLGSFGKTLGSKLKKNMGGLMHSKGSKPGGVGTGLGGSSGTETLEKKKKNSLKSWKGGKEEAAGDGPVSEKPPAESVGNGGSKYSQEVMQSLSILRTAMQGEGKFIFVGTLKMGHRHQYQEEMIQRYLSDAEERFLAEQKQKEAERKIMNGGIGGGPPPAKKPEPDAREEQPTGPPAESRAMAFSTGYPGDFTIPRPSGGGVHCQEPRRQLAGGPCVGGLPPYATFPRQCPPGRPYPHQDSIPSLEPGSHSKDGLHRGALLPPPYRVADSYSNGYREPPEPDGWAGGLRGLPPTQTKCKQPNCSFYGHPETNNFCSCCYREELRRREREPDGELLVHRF
Method in brief: as §1

[3] = target: PRPF8 (UniProt Q6P2Q9)
Method in brief: as §1

[4] = target: T3, PSMD7 (UniProt P51665)
T3 sequence (whole entry): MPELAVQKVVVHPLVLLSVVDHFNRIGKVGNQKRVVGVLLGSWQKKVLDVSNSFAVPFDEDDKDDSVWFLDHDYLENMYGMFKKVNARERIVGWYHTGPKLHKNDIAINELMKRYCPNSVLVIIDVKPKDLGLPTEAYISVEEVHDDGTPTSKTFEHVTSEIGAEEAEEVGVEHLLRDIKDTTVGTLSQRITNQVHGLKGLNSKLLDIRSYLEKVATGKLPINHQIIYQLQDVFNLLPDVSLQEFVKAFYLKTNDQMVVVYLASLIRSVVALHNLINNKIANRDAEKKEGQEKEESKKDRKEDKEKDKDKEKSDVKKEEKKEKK
Method in brief: as §1

[5] = target: UCHL1 (UniProt P09936)
Method in brief: as §1

[6] = target: T4, UCHL3 (UniProt P15374)
T4 sequence (whole entry): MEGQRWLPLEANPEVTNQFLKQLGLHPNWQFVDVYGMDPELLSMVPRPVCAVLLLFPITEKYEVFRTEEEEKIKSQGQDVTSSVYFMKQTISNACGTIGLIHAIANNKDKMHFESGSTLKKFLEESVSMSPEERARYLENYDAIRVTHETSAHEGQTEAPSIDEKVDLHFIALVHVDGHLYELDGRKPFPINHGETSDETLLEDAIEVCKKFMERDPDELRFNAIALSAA
Method in brief: as §1

[7] = target: T5, UCHL5 (UniProt Q9Y5K5)
T5 sequence (whole entry): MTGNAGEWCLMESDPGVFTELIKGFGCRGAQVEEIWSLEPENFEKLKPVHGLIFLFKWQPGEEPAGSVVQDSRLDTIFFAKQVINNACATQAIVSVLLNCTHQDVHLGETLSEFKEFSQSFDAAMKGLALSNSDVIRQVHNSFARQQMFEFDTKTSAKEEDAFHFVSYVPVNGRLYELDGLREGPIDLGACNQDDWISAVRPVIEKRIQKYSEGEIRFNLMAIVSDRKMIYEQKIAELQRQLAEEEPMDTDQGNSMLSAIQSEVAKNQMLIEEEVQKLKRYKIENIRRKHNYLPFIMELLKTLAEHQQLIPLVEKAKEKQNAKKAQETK
Method in brief: as §1

[8] = target: USP10 (UniProt Q14694)
Method in brief: as §1

[9] = target: T6, USP15 (UniProt Q9Y4E8)
T6 sequence (whole entry): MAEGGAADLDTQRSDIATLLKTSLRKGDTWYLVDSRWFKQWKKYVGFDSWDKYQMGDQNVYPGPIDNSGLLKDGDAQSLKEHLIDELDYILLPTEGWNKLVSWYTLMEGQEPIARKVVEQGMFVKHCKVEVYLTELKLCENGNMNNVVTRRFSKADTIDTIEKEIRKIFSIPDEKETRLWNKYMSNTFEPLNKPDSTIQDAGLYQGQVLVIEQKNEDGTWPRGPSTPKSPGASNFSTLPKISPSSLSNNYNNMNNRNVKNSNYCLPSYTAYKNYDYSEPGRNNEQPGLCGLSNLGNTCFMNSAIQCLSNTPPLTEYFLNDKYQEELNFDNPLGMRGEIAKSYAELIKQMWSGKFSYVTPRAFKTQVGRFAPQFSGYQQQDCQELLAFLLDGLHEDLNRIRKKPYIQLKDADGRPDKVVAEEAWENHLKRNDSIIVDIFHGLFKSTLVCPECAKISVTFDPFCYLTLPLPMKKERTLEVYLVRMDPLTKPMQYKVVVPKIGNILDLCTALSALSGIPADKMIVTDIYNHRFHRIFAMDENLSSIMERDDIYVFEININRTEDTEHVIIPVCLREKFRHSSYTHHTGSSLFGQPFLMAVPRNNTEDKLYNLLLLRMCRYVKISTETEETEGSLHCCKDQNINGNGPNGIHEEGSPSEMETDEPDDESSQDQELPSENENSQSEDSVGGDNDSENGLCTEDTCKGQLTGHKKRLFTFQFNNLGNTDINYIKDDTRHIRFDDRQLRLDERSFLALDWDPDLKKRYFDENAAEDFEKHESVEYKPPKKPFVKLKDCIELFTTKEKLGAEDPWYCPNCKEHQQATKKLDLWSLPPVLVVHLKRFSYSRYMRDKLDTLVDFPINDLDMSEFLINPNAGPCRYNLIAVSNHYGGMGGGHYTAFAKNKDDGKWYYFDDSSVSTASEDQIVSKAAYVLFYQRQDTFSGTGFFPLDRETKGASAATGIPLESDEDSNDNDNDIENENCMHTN
Method in brief: as §1

[10] = target: USP16 (UniProt Q9Y5T5)
Method in brief: as §1

Measured: log2 ratio of Biotin-Ahx-Ub-VS probe labelling

Sequence of USP10 (Q14694 whole entry): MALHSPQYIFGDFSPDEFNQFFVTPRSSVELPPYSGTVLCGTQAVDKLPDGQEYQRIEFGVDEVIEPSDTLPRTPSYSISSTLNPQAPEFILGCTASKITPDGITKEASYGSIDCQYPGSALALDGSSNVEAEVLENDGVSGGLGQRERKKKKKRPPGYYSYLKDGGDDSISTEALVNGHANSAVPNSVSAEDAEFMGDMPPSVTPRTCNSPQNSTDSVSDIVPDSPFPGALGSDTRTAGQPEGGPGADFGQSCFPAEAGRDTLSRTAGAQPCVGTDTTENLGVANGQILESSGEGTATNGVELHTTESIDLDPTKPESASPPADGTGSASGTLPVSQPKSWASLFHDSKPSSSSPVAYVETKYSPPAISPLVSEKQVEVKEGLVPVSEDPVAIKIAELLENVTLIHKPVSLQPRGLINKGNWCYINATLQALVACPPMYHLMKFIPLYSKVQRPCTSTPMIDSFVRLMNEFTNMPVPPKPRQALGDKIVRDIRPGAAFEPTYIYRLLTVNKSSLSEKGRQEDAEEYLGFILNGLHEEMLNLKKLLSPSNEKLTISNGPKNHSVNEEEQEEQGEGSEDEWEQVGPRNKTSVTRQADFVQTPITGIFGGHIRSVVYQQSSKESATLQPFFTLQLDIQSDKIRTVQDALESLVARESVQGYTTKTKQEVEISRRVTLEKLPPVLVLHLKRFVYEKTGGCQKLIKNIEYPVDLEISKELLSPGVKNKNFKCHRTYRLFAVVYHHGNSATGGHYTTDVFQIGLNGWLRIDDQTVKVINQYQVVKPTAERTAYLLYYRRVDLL
Sequence of USP16 (Q9Y5T5 whole entry, looked up): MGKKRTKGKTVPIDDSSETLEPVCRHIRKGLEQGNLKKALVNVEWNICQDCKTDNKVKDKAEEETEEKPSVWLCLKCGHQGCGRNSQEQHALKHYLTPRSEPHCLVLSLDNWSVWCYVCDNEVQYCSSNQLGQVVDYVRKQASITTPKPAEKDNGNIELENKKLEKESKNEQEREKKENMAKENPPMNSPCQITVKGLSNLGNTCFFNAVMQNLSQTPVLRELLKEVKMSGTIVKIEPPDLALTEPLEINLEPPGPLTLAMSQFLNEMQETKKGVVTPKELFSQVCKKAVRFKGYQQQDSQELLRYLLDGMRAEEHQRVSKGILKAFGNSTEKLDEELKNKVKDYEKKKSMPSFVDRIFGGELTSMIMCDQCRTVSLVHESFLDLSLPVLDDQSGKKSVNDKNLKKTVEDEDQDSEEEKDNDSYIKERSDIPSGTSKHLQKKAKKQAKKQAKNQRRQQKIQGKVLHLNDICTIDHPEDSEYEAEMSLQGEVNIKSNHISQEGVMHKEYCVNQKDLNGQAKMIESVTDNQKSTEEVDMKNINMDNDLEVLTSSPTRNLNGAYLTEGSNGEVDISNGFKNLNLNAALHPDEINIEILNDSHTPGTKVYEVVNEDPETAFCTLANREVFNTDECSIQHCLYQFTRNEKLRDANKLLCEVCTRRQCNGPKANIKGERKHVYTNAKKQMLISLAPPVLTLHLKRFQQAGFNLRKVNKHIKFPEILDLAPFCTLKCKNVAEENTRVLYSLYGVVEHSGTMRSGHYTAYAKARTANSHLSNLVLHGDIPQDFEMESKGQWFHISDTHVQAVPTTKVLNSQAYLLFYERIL
Sequence of UCHL1 (P09936 whole entry, looked up): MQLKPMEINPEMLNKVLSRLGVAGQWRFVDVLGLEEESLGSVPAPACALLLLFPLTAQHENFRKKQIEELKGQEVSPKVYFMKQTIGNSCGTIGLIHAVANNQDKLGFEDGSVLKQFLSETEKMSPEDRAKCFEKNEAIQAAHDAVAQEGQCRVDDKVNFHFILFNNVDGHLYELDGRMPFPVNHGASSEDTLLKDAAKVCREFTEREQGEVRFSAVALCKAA

O=C(CCl)N(C1=CCCCC1)C1CC1
active: [5] -1.24
inactive: [1] -0.00924 | [2] -0.39 | [3] 0.215 | [4] 0.0445 | [6] 0.218 | [7] -0.186 | [8] -0.112 | [9] -0.209 | [10] -0.193
